Measurements taken from PubChem BioAssay.
The source made the active and inactive calls.

Columns and labels:
[1] = tested on: Plasmodium falciparum Sir2 (PF13_0152, Sir2A); experiment: pfSir2 binders on small-molecule microarrays, primary screen, biochemical, small-molecule microarray, 635 nm fluorescence (AID 1098); conditions: small-molecule microarray binding, fluorescence 635 nm; higher = more signal;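 also: score merges spot fluorescence intensity with its signal-to-noise ratio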
[2] = small-molecule microarray binders of probe aDKK1, primary screen, biochemical, biotinylated probe, 635/667 nm fluorescence (AID 1099); conditions: higher = more signal;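 also: score merges 667nm spot fluorescence with signal to noise across triplicate slides; reference of the scale not given here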
[3] = small-molecule microarray binders of probe aCHRDL2, primary screen, biochemical, biotinylated probe, 635/667 nm fluorescence (AID 1100); conditions: higher = more signal
[4] = splicing luciferase reporter signal modulators, primary screen, spliceosome inhibition project, cell-based, HEK293, splice +/- reporter (AID 1101); conditions: luminescence, 24 h, higher = more signal, called active from +8 up or from −8 down;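 also: HEK293 cells carrying a splicing-competent luciferase reporter gene; test concentration not given here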
[5] = target: Fibroblast growth factor 10 (Homo sapiens) (UniProt O15520); experiment: FGF10 binders on small-molecule microarrays, primary screen, biochemical, small-molecule microarray, 635 nm fluorescence (AID 1102); conditions: FGF10 binding, fluorescence 635 nm, higher = more signal
[6] = tested on: glycogen synthase kinase-3 (GSK3A per assay name; protocol says GSK3B); experiment: GSK3 binders on small-molecule microarrays, primary screen, biochemical, small-molecule microarray, 635 nm fluorescence, GSK3A (AID 1103); conditions: small-molecule microarray binding, fluorescence 635 nm; higher = more signal; also: the record names both GSK3A and GSK3B
[7] = target: Epidermal growth factor receptor (Homo sapiens) (UniProt P00533); experiment: EGFR binders on small-molecule microarrays, primary screen, biochemical, small-molecule microarray, 635 nm fluorescence (AID 1104); conditions: EGFR binding, higher = more signal;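 also: score merges 667 nm emission intensity with spot signal to noise over triplicate slides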
[8] = target: Follistatin-related protein 3 (Homo sapiens) (UniProt O95633); experiment: FSTL3 binders on small-molecule microarrays, primary screen, biochemical, small-molecule microarray, 635 nm fluorescence (AID 1105); conditions: FSTL3 binding, higher = more signal;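 also: score merges emission near 667 nm and signal to noise per printed spot across three slides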
[9] = target: Dickkopf-related protein 1 (Homo sapiens) (UniProt O94907); experiment: DKK1 binders on small-molecule microarrays, primary screen, biochemical, small-molecule microarray, 635 nm fluorescence scan (AID 1106); conditions: DKK1 binding, higher = more signal;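 also: score merges emission near 667 nm with signal to noise over three replicate slides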
[10] = tested on: Inhibin beta A chain (activin A); experiment: INHBA (activin A) binders on microarrays, primary screen, biochemical, small-molecule microarray, 635 nm fluorescence scan (AID 1107); conditions: small-molecule microarray binding, higher = more signal;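 also: mouse activin A protein probed at 4.33 µg/mL on printed slides; score merges bound-protein fluorescence near 667 nm with spot signal-to-noise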

Follistatin-related protein 3 (Homo sapiens), sequence (O95633 whole entry, looked up): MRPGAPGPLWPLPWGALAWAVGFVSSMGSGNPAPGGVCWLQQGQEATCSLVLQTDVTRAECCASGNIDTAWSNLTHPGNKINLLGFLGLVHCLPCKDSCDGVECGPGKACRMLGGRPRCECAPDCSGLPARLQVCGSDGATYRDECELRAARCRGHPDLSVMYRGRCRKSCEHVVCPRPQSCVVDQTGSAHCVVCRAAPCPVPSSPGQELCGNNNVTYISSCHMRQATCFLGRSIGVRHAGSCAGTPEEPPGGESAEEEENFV
Fibroblast growth factor 10 (Homo sapiens), sequence (O15520 whole entry, looked up): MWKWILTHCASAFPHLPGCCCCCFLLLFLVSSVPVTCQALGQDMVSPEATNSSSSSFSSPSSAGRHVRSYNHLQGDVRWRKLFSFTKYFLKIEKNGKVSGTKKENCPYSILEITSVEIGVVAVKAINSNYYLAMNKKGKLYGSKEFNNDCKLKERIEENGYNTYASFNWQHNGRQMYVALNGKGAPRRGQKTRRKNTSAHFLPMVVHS
Dickkopf-related protein 1 (Homo sapiens), sequence (O94907 whole entry, looked up): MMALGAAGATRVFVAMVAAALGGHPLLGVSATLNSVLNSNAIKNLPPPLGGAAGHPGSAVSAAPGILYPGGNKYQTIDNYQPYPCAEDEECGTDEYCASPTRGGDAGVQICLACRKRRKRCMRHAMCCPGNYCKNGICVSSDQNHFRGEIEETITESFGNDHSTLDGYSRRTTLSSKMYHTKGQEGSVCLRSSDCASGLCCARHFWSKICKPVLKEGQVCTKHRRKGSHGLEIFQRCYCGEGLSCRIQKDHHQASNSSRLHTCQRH
Epidermal growth factor receptor (Homo sapiens), sequence (P00533 whole entry, looked up): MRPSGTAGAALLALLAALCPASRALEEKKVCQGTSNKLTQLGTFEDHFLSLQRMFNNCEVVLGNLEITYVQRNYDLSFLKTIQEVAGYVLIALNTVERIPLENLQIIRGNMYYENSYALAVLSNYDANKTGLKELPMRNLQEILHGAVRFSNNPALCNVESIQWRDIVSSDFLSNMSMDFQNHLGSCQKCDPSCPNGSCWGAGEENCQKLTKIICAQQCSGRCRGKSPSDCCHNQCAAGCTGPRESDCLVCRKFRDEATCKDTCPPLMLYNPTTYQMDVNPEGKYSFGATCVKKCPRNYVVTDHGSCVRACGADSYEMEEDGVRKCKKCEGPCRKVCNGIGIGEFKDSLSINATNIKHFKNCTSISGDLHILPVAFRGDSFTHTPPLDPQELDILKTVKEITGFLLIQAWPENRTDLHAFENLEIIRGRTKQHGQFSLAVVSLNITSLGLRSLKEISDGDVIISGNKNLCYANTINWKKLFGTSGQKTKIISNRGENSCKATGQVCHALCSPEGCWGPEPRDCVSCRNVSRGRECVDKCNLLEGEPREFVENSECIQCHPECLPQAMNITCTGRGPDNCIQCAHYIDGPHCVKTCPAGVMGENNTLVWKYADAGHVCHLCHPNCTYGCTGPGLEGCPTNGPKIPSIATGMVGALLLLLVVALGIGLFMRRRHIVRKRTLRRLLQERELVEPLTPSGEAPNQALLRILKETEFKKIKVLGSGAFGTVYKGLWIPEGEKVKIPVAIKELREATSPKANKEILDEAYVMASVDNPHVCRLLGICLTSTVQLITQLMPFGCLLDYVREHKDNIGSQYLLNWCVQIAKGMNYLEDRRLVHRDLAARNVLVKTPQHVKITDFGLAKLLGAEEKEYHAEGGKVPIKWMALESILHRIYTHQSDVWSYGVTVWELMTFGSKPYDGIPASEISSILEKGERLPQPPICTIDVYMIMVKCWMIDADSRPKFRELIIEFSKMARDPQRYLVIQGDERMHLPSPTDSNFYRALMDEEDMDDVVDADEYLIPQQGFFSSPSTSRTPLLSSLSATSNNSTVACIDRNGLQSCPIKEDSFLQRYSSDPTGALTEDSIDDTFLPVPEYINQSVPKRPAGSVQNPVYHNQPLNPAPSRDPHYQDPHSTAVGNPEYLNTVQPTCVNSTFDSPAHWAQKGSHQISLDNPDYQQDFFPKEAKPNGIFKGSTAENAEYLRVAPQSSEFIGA

SMILES	composite z-score [1]	composite z-score [2]	composite z-score [3]	z-score [4]	composite z-score [5]	composite z-score [6]	composite z-score [7]	composite z-score [8]	composite z-score [9]	composite z-score [10]
O=C1C[C@@H](O)[C@@H](O)[C@@H]2[C@@H]3C(=O)N(c4cccc(Oc5ccccc5)c4)C(=O)[C@@H]3CC[C@H]12	0.326	-0.18	-0.709	0.218 (inactive)	0.595	0.572	0.573	0.814	0.846	-0.173
CC(C)=CCCC(C)=CCON=C1C[C@@H](O)[C@@H](O)[C@@H]2[C@@H]3C(=O)N(c4cccc(Oc5ccccc5)c4)C(=O)[C@@H]3CC[C@@H]12	0.517	0.132	-0.209	-0.991 (inactive)	0.612	-0.112	0.118	0.574	0.373	0.399
CCCNC(=O)OC[C@H]1O[C@H](CCON=Cc2ccc(C(=O)N3[C@H](c4ccc(C)cc4)[C@@H](C)CC[C@H]3C(=O)OC)cc2)C=C[C@@H]1Oc1ccc(OC)cc1	0.463	-0.186	-0.0627	-0.357 (inactive)	0.523	0.581	0.417	0.355	0.0399	0.446
CO[C@H]1COC(=O)[C@@H](C)COC(=O)[C@H](C)NC(=O)CC=C[C@H]1C	0.473	-0.537	-1.73	-0.0731 (inactive)	0.577	0.732	0.785	1.54	1.32	1.13
CC(=O)OC[C@H]1O[C@H](C#Cc2ccccc2)C=C[C@@H]1OC(C)=O	1.27	-0.0406	-0.219	-1.92 (inactive)	0.338	0.163	0.0278	0.59	0.57	0.58
O=C(NN=C1C[C@@H](O)[C@@H](O)[C@@H]2[C@@H]3C(=O)N(C4CCCCC4)C(=O)[C@@H]3CC[C@@H]12)OCc1ccccc1	0.174	0.261	0.515	0.662 (inactive)	0.0342	0.0686	-0.0311	0.524	-0.0447	-0.347
CCOC(=O)[C@H](CC(C)C)NC(=O)CCC1CC(OC(=O)NCc2cccc3ccccc23)CC2(CCCC(COC(=O)NCCOc3ccccc3)O2)O1 (stereo not given in full)	0.951	-0.246	-0.383	-1.87 (inactive)	0.658	1.03	0.557	0.887	0.344	0.184
CC(C)=CCCC(C)=CCON=C1C[C@@H](O)[C@@H](O)[C@@H]2[C@@H]3C(=O)N(C[C@@H]4CCCO4)C(=O)[C@@H]3CC[C@H]12	0.346	-0.257	-0.762	0.91 (inactive)	1.37	1.25	1.29	1.39	1.46	1
CC(C)(C)N1C(=O)[C@H]2[C@H]3[C@H](O)C=CC(=O)[C@@H]3CC[C@H]2C1=O	0.294	-0.407	-0.428	-0.128 (inactive)	0.429	0.695	0.437	0.711	0.715	-0.214
COC(=O)CC=C[C@@H](C)[C@@H](C=NOCC[C@@H]1C=C[C@H](OC(C)=O)[C@@H](COC(C)=O)O1)OC	0.381	-0.0928	-0.546	1.21 (inactive)	0.933	0.328	0.498	0.651	0.556	-0.3
CO[C@H]1COC(=O)CCC[C@@H](C)[C@H](OC)COC(=O)[C@@H]2CCCN2C(=O)CC=C[C@@H]1C	1.78	-0.313	-0.959	-0.599 (inactive)	0.269	0.482	0.802	1.02	1.16	1.26
COc1ccc(O[C@H]2C=C[C@@H](c3ccccc3)O[C@@H]2COC(=O)CCC(C)=NOC[C@@H](O)[C@H]2O[C@@H]3OC(C)(C)O[C@@H]3[C@H]2O)cc1	0.933	-0.206	-0.633	0.17 (inactive)	0.766	0.87	0.615	0.847	0.551	0.437
CO[C@H]1COC(=O)CC=C[C@H](C)[C@@H](OC)COC(=O)[C@H](C)COC(=O)CC=C[C@@H]1C	0.661	-0.822	-1.53	-0.0334 (inactive)	0.0773	0.429	1.36	1.1	1.78	1.52
COc1ccc(O[C@H]2C=C[C@@H](c3ccccc3)O[C@@H]2CON=CC[C@@H]2C=C[C@H](OC(C)=O)[C@@H](COC(C)=O)O2)cc1	0.277	-0.229	0.0216	0.731 (inactive)	-0.0104	-0.603	0.238	0.128	0.105	0.606
COC(=O)CC=C[C@H](C)[C@@H](OCc1cccc(Br)c1)[C@@H](C)[C@H](OC)C1CCCCC1	0.242	-0.462	-0.233	-0.256 (inactive)	-0.0117	-1.16	0.153	-0.449	0.515	1.34
CC(C)CON=C1[C@H]2CCn3c(=O)n(Cc4cc5c(cc4Cl)OCO5)c(=O)n3[C@H]2[C@H](O)[C@@H]2O[C@H]12	0.241	-0.304	-0.641	-0.756 (inactive)	0.533	0.589	0.483	0.554	0.484	0.233
O=C1[C@H]2[C@H]3[C@H](O)[C@H](O)CC(=NO[C@@H]4O[C@H](CO)[C@@H](O)[C@H](O)[C@H]4O)[C@H]3CC[C@H]2C(=O)N1c1cccc(Oc2ccccc2)c1	0.0739	-0.187	-0.478	0.0512 (inactive)	0.73	0.67	0.508	0.598	0.71	-0.204
